The text below walks through data of PubChem BioAssay.

Several values for one entry are separate records, joined by “and”; a condition that tells them apart may be missing. Identical values can stand only once. Activity calls are given as the source filed them. Unless noted, the rule behind the calls is not given here.

Assay [1] is described as follows: compounds altering circadian rhythm period length – cell-based, LOPAC library, luminescence reporter (AID 2774).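 Note: values are relative to mean of DMSO wells on each plate.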 The note with it: circadian reporter cells, at 7 µM, actives lie on both sides.
Assay [2] in a line: compounds altering viability of human ES cells (AID 493140).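 Note: cells exposed to compounds for four days before counting.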 The note with it: human embryonic stem cell survival screen; stronger effect = higher value.
For assay [3], the system named is Aerobactin synthetase IucA (Klebsiella pneumoniae). Kind of assay: inhibition of K. pneumoniae IucA enzyme – biochemical, Tocris library, absorbance (AID 1345561).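 Note: 100% = enzyme without compound and 0% = no enzyme.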 The following applies: purified IucA enzyme assay, absorbance (OD) read-out; stronger effect = lower value;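 tested at 8 µM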.
The nature of assay [4]: chitosan synthesis blockers in C. neoformans – flow cytometry, Cibacron Brilliant Red staining (AID 1347148).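 Note: compound exposure lasted three days at 37 degrees C.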 The following applies: Cryptococcus neoformans chitosan, stronger effect = lower value; at 10 µM unless noted.
Assay [5] is described as follows: MELAS cybrid and Rieske KO viability enhancers – cell-based, MELAS cybrids, Rieske KO mouse fibroblasts, CellTiter-Glo, primary screen (AID 1508586;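 active = mean z-score across replicates of 1.96 or higher in either the MELAS or the Rieske mutant cell line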;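 note: z relative to plate mean and SD of compound and empty wells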). The note with it: low glucose.
Assay [6] in a line: galactose survival enhancers in mitochondrial complex I cybrids – cell-based, galactose medium, ATP luminescence, primary screen (AID 1645843;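 active = z-score of at least 1.8 in each of two replicates, scored against plate mean and spread of sample wells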;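 note: positive z means more ATP and so rescue of galactose-driven cybrid death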). The note with it: complex I mutant cybrid cells, 72 h, stronger effect = higher value.
Assay [7] concerns Hepatitis C virus NS3 helicase. The assay is described as follows: blockers of NS3h binding to ssDNA – biochemical, fluorescence polarization, LOPAC1280 library, primary screen (AID 687035; in the data active = inhibition above about 37%). The following applies: Purified HCV NS3 helicase, Cy5-dT15 ssDNA binding fluorescence polarization; stronger effect = higher value; concentration not given here.
Assay [8] in a line: compounds altering Cy5-DNA-NS3h complex signal – biochemical, LOPAC1280, artefact control for HCV NS3 helicase inhibitor project (AID 687037). The note with it: Cy5-DNA-NS3h complex fluorescence interference counterscreen.
The nature of assay [9]: viability loss with induced miR-34 in A549 – imaging, A549 dox-inducible miR-34, nuclei and caspase counts, primary screen (AID 1347080;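 active = compounds whose cell count with miR-34 switched on is under 0.7 times the count with it off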). The note with it: A549 miR-34 inducible, Hoechst nuclei count, 48 h.
A short description of assay [10]: blockers of cellular phospholipid synthesis – cell-based, LOPAC library, screen 4, primary screen (AID 1347384). The following applies: animal cells, phospholipid biosynthesis inhibition screen; at 10 µM.
Assay [11] can be described thus: P. berghei load reduction in hepatocytes – cell-based, HepG2, luciferase luminescence, HepG2 viability, primary screen (AID 624349; in the data active = parasite load remaining mostly below about 12%, no sharp cut-off; inactive = mostly above about 10%;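 note: 100% = mean of DMSO negative control wells on the same plate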). The note with it: P. berghei liver stage in HepG2, luciferase luminescence, concentration not given here; parasite load remaining: stronger effect = lower value; viability: measured here: HepG2 viability without parasites.
Assay [12] in a line: liver-stage malaria parasite load reduction – cell-based, known kinase inhibitor set, luminescence, hepatoma host viability (AID 624392).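 Note: infected cells incubated roughly two days before readout.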 The following applies: Plasmodium liver stage in hepatoma cells, luciferase luminescence, concentration not given here; liver cell % of control: measured here: host liver cell viability; parasite % of control: stronger effect = lower value.
Setting [13] is: MELAS cybrid survival, CellTiter-Glo 48 h, stronger effect = higher value.
[14] abbreviates: Rieske KO mouse fibroblast survival, CellTiter-Glo 72 h.
The mark [15] stands for this setting: stronger effect = lower value, cell number ratio, induced over uninduced.
[16] abbreviates: measured here: relative caspase fold change +Dox/-Dox.
Setting [17] is: measured here: total cells with miR-34 induction, stronger effect = lower value.
The mark [18] stands for this setting: measured here: total cells without miR-34 induction.

Take `COc1ccc2c(c1)c(CC(=O)N1CCOCC1)c(C)n2C(=O)c1ccc(Cl)cc1`: in assay [1], the period change was -0.115 h (inactive). The survival in assay [2] is 105 (inactive). For the same compound, in [3], the remaining activity was 123% (inactive). Further, in [4], the fold fluorescence is 2.56 (active). In addition, the figures for the z-score in assay [5] (setting [13]), in assay [5] (setting [14]) and in [6] were -0.237 (inactive), -0.286 and -0.295 (inactive), respectively.
On to `CC(C)(C)c1ccc(/C=C/C(=O)Nc2ccc3c(c2)OCCO3)cc1`, for which the inhibition in assay [7] was -1% (inactive). In addition, in [8], the fluorescence ratio (interference) is 1 (inactive). Also, the remaining activity in [3] was 109% (inactive). Further, the fold change in [9] (setting [15]) was 1.15 (inactive) and 1.27 (inactive); in assay [9] (setting [16]), 0.847 and 0.54. In addition, the cell count in [9] (setting [17]) is 4930 and 3950; in assay [9] (setting [18]) it was 4270 and 3100. The call in assay [10] was inactive. Further, the z-score in assay [6] was -1.38 (inactive) and -0.7 (inactive).
As for `Oc1cc2c(cc1O)CN(C(=S)NCCc1ccc(Cl)cc1)CCC2`, the period change in assay [1] was 0.035 h (inactive). Besides, in assay [7], the inhibition was 0% (inactive). Besides, the fluorescence ratio (interference) in assay [8] is 1 (inactive). The remaining activity in [3] was 72.4% (inactive). For the same compound, in assay [4], the fold fluorescence was 5.63 [at 132.7 µM] (inactive). Also, in assay [10], the compound was called inactive. Further, the z-score in [6] was -0.99 (inactive) and -1.23 (inactive).
For the compound `CC[N+](CC)(CC)CC(=O)Nc1c(C)cccc1C`, the period change in assay [1] was 0.065 h (inactive). Moreover, the inhibition in assay [7] was -2% (inactive). For the same compound, the fluorescence ratio (interference) in assay [8] was 1 (inactive). The remaining activity in assay [3] is 100% (inactive) and 106% (inactive). For the same compound, in assay [4], the fold fluorescence is 6.95 [at 145.6 µM] (inactive). Also, the result in assay [10] was inactive. Further, the z-score in assay [6] was 0.42 (inactive) and 1.23 (inactive) and 0.065 (inactive).
For `c1ccc(C(NCc2cccnc2)(c2ccccc2)c2ccccc2)cc1`, the inhibition in [7] is 0% (inactive). Also, the fluorescence ratio (interference) in assay [8] was 1 (inactive). Moreover, the remaining activity in assay [3] was 95% (inactive). For the same compound, the fold change in assay [9] (setting [15]) was 1.09 (inactive) and 0.901 (inactive); in [9] (setting [16]), 1.48 and 1.53. The cell count in assay [9] (setting [17]) was 7080 and 6130; in [9] (setting [18]), 6480 and 6800. For the same compound, in assay [10], the compound was classed as inactive. Also, the z-score in [6] is -1.03 (inactive) and -0.695 (inactive).
As to `O=S(=O)(c1ccccc1)N(CC(F)(F)F)c1ccc(C(O)(C(F)(F)F)C(F)(F)F)cc1`, in [3], the remaining activity is 101% (inactive). For the same compound, the fold change was 0.946 (inactive) and 1.36 (inactive) and 0.863 (inactive) in [9] (setting [15]); 0.813 and 0.647 and 1.59 in assay [9] (setting [16]). Moreover, the cell count in assay [9] (setting [17]) was 5490 and 6260 and 4300; in [9] (setting [18]) it was 5810 and 4590 and 4980. Moreover, the z-score in [5] (setting [13]) is -0.346 (inactive); in assay [5] (setting [14]), -0.159; in assay [6], -0.605 (inactive).
On to `COC1(C2=NCCN2)COc2ccccc2O1` (centres undefined), for which, in [1], the period change was 0.04 h (inactive). Further, the inhibition in assay [7] was -3% (inactive). Besides, the fluorescence ratio (interference) in assay [8] is 0.9 (inactive). In addition, the remaining activity in [3] is 126% (inactive). In addition, the fold change in [9] (setting [15]) was 0.986 (inactive) and 0.983 (inactive); in assay [9] (setting [16]) it was 1.8 and 0.411. The cell count in assay [9] (setting [17]) was 10100; in assay [9] (setting [18]) it was 10300 and 10200. The result in assay [10] was inactive. In addition, the z-score in [6] is -0.135 (inactive) and -0.24 (inactive).
As for `Nc1nc2c(cnn2CCc2ccccc2)c2nc(-c3ccco3)nn12`, in [7], the inhibition was 0% (inactive). Moreover, the fluorescence ratio (interference) in assay [8] was 1 (inactive). Also, the remaining activity in [3] was 107% (inactive). The fold change is 0.995 (inactive) and 1.05 (inactive) in assay [9] (setting [15]); 1.09 and 1.04 in assay [9] (setting [16]). The cell count in assay [9] (setting [17]) is 10300 and 7560; in [9] (setting [18]) it was 10400 and 7200. The outcome in assay [10] was inactive. The z-score in [6] was 0.15 (inactive) and -0.35 (inactive).
As to `Brc1c(Br)c(Br)c2n[nH]nc2c1Br`, in assay [11], the parasite load remaining was 65.4% (inactive) and the viability turned out to be 173%. Besides, in [12], the liver cell % of control was determined as 96.1% and the parasite % of control was 91.6% (inactive). Further, in assay [7], the inhibition is -6% (inactive). Also, the fluorescence ratio (interference) in assay [8] was 1 (inactive). In [3], the remaining activity was 108% (inactive). In addition, the fold change in [9] (setting [15]) was 1.03 (inactive) and 1.02 (inactive). Moreover, the fold change in assay [9] (setting [16]) is 1.41 and 1.13. Also, in assay [9] (setting [17]), the cell count was 10300 and 7940. The cell count in assay [9] (setting [18]) is 9970 and 7790. For the same compound, the compound was classed as inactive in assay [10]. Further, the z-score in assay [6] is -0.92 (inactive) and -0.58 (inactive).
As to `C/C(=C\c1ccc(C(=O)O)cc1)c1ccc2c(c1)C(C)(C)CCC2(C)C`, in assay [1], the period change was 0.4 h (inactive). Besides, the survival in [2] is 85.2 (inactive). Moreover, the inhibition in assay [7] was 0% (inactive). The cell count is 6410 and 5680 and 8680 in assay [9] (setting [17]); 6200 and 5870 and 8620 in assay [9] (setting [18]). Besides, in assay [10], the result was inactive. The z-score in assay [6] was 1.45 (inactive) and 1.6 (inactive).
Turning to `Cc1cccc(C(=O)NCN2CCN(c3ccccc3C#N)CC2)c1`, the period change in assay [1] was 0.095 h (inactive). Moreover, the inhibition in assay [7] was -3% (inactive). The fluorescence ratio (interference) in assay [8] is 1 (inactive). Moreover, the remaining activity in assay [3] was 92.5% (inactive). For the same compound, the fold change in [9] (setting [15]) was 0.97 (inactive) and 0.957 (inactive); in [9] (setting [16]), 0.725 and 1.8. Further, the cell count is 9570 and 9300 in assay [9] (setting [17]); 9870 and 9720 in assay [9] (setting [18]). The call in [10] was inactive. The z-score in assay [6] is -0.125 (inactive) and 0.395 (inactive).
As for `COc1cc2c(CCNC(C)=O)c[nH]c2cc1Cl`, in [1], the period change was -0.08 h (inactive). For the same compound, the inhibition in assay [7] is -1% (inactive). Moreover, the fluorescence ratio (interference) in assay [8] was 1 (inactive). In assay [3], the remaining activity was 94.8% (inactive). In addition, the fold change in [9] (setting [15]) is 1.06 (inactive) and 0.902 (inactive); in assay [9] (setting [16]), 2.61 and 0.855. Also, the cell count in assay [9] (setting [17]) is 9840 and 8550; in assay [9] (setting [18]) it was 9250 and 9470. Moreover, the outcome in [10] was inactive. In addition, the z-score in [6] is 0.525 (inactive) and -0.185 (inactive).
Consider `O=[N+]([O-])c1cccc2c(Br)[nH]nc12`, for which, in assay [1], the period change was -0.085 h (inactive). Besides, the inhibition in assay [7] was -1% (inactive). Further, in assay [8], the fluorescence ratio (interference) was 0.9 (inactive). The remaining activity in assay [3] is 94.1% (inactive). Also, the fold fluorescence in assay [4] is 16.8 [at 206.6 µM] (inactive). Also, the compound was called inactive in [10]. Further, the z-score in [6] was 1.04 (inactive) and -0.23 (inactive).
Take `O=C(O)CCC/C=C\C[C@@H]1[C@@H](/C=C/[C@@H](O)COc2cccc(Cl)c2)[C@H](O)C[C@@H]1O`: the survival in assay [2] is 113 (inactive). In addition, the remaining activity in assay [3] is 110% (inactive). Besides, the fold change was 0.943 (inactive) and 0.93 (inactive) and 0.921 (inactive) in assay [9] (setting [15]); 1.66 and 1.25 and 1.86 in assay [9] (setting [16]). Further, the cell count was 5470 and 5960 and 8580 in [9] (setting [17]); 5810 and 6400 and 9320 in assay [9] (setting [18]). Further, the z-score in assay [6] was -0.155 (inactive).
Regarding `O=C1NC(=O)c2cc(Nc3ccccc3)c(Nc3ccccc3)cc21`, the inhibition in [7] was 0% (inactive). In assay [8], the fluorescence ratio (interference) was 1 (inactive). The remaining activity in assay [3] was 123% (inactive). For the same compound, the fold change in assay [9] (setting [15]) is 1.14 (inactive) and 0.996 (inactive); in assay [9] (setting [16]), 1.65 and 1.45. The cell count was 3180 and 3240 in assay [9] (setting [17]); 2790 and 3260 in assay [9] (setting [18]). Also, the result in assay [10] was inactive. The z-score in [6] was -1.08 (inactive) and -0.55 (inactive).
With `CN/C(=C/[N+](=O)[O-])NCCSCc1ccc(CN(C)C)o1`, the parasite load remaining in [11] is 43.4% (inactive) and 51.6% (inactive). Moreover, in assay [11], the viability was 47.5% and 107%. Besides, the remaining activity in [3] is 114% (inactive). Besides, the fold change is 0.9 (inactive) and 0.849 (inactive) and 0.891 (inactive) in assay [9] (setting [15]); 0.927 and 0.503 and 1.27 in [9] (setting [16]). The cell count in [9] (setting [17]) was 8480 and 7980 and 9140; in [9] (setting [18]) it was 9410 and 10300. The z-score in assay [5] (setting [13]) was -0.0746 (inactive) and -0.291 (inactive); in assay [5] (setting [14]), -0.171 and 0.538; in [6] it was -0.09 (inactive) and 0.3 (inactive).
